Measurements: PubChem BioAssay AID492956 (The Scripps Research Institute Molecular Screening Center, 2010)
About 3,300 (0.97%) of roughly 340,000 compounds were called active. What follows is part of a selection rich in actives, with near analogues and random picks from the rest. Unmarked numbers belong to inactive results.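 How the source made its calls: active means inhibition above the mean over all tested compounds plus 3 SD (cut at about 30% in these data); inactive means the rest.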

target: Platelet-activating factor acetylhydrolase 2, cytoplasmic (Homo sapiens) (UniProt Q99487); assay: inhibition of cytoplasmic PAF acetylhydrolase 2 – biochemical, fluorescence polarization, human, primary screen (AID 492956); details: recombinant PAFAH2, FP-rhodamine activity probe, at 3.39 µM, hits give high values;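 further: inhibitors block probe labeling of enzyme so polarization drops; 0% = enzyme with DMSO and 100% = wells lacking PAFAH2 protein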

SMILES | inhibition
CC1CCCCC1NC(=O)CCS(=O)(=O)c1ccc2c(c1)NC(=O)CO2 (stereo not given) | 26.2%
COCCNC(=O)Nc1ccc2nc(-c3ccco3)c(-c3ccco3)nc2c1 | 35.8% (active)
O=C(COC(=O)c1ccccc1)Nc1cccc(S(=O)(=O)N2CCOCC2)c1 | 37.7% (active)
CCOC(=O)CSc1nnc(NC(=O)c2cccc(S(=O)(=O)N3CCCC3)c2)s1 | 1.53%
Cc1c(Br)cc(C(=O)N2CCCCCC2)c(C)c1C | 1.14%
N#CCC(=O)Nc1ccc(C(=O)OCC(=O)Nc2sc3c(c2C#N)CCCC3)cc1 | -11.9%
CCOC(=O)C1C(=O)C=C(c2ccc(OC)cc2)CC1c1ccco1 (stereo not given) | 6.12%
O=C(Oc1cccc(NC2=NS(=O)(=O)c3ccccc32)c1)c1ccncc1 | -0.09%
S=c1[nH]nc(/C=C/c2ccccc2)o1 | -11.5%
Cn1cccc1C(=O)OCC(=O)c1ccc(Br)s1 | 40.2% (active)
Nn1c(SCC(=O)NC2CCCC2)nnc1-c1ccccc1F | 3.8%
O=C(COC(=O)c1cccc(Cl)c1)NC(=O)NCc1ccccc1 | 1.23%
CCCC(=O)N1CCC(CCC(=O)NC2CC2)CC1 | 2.54%
O=C(CSCc1c(Cl)cccc1Cl)NN1C(=O)c2ccccc2C1=O | 11.8%
COc1ccc(CCn2ccc(O)c(Cc3ccc(Cl)cc3Cl)c2=O)cc1OC | -2.38%
CN(C)S(=O)(=O)c1ccc(NC(=O)COC(=O)Cn2[nH]c(=O)c3ccccc3c2=O)cc1 | 1.37%
CCCOc1ccc(NC(=O)CC2C(=O)N(C)C(=S)N2Cc2ccc3c(c2)OCO3)cc1 (stereo not given) | -2.75%
Cc1cc(C)n(CC(C)NCc2c(C(=O)N3CCOCC3)nc3c(C)cccn23)n1 (stereo not given) | -0.83%
CCC1OC(c2ccc([N+](=O)[O-])cc2)=Nc2ccccc21 (stereo not given) | 33.1% (active)
COc1ccc(C(=O)C2CCCN(C(=O)c3cc4nc(C)cc(C)n4n3)C2)cc1F (stereo not given) | -3.28%

SMILES | inhibition
CCCN(CC1CC1)C(=O)COC(=O)c1ccc(C)cc1O | 6.82%
COc1cccc(C2=CC(=O)C[C@H](c3ccc(F)cc3)C2)c1OC | -13.9%
COc1ccc(CCNC(=O)CN(C)S(=O)(=O)c2ccc3nc(C)sc3c2)cc1OC | -0.36%
CCCc1cc(=O)n2[nH]c(C)c(-c3ccc(Cl)cc3)c2n1 | 4.35%
CCC(C)C(NC(=O)C1CCC(=O)N1C(=O)OCc1ccccc1)C(=O)NC(C(=O)N1CCCC1C(N)=O)C(C)CC (stereo not given) | 45% (active)
NC[C@H](Cc1ccccc1)NCCc1cc(C(F)(F)F)cc(C(F)(F)F)c1 | -1.16%
CCN(CC(=O)NCc1ccc(Cl)cc1)C(=O)c1c(C)noc1C | -0.36%
COc1nc(N=C(N)N)nc2c(C)cccc12 | 6.78%
CC(=O)Nc1ccc(C(=O)OCC(=O)Nc2ccc([N+](=O)[O-])cc2C(F)(F)F)cc1 | 40.5% (active)
CN1C(=O)[C@H]2[C@@H](/C=C/c3ccccc3)N3C(=O)CN(Cc4ccc(-c5ccccc5)cc4)C(=O)[C@@]3(C)[C@H]2C1=O | 6.34%
CCOc1ccccc1OCC(=O)Nc1ccccc1C(=O)NC1CC1 | 2.58%
COc1ccccc1CNC(=O)COc1ccc(C)nc1[N+](=O)[O-] | 4.79%
C=CCN(C(=O)c1cc(C)cc(C)c1)C1(C(=O)Nc2ccccc2)CCN(C(C)C)CC1 | -2.17%
O=C(C1CCN(Cc2ccc(Cl)cc2)CC1)N1CCN(Cc2ccc3c(c2)OCO3)CC1 | 2.96%
CCOc1cc(-c2conc2N)cc(OCC)c1OCC | -0.29%
O=C(Nc1cccc2c1CCCC2)C1CCN(C(=O)NC2CCCCC2)CC1 | -4.67%
Cc1csc(NC(=O)CSc2ccc(-c3ccc(F)cc3)nn2)n1 | 1.11%
Cc1ccc(S(=O)(=O)N(C)CC(=O)OCC(=O)Nc2ccccc2)cc1 | 0.35%
CC(=O)c1c(C)[nH]c(C(=O)OCC(=O)Nc2c(C)cccc2C)c1C | 4.64%
O=C(CNS(=O)(=O)c1ccccc1)NCC(=O)OCc1ccccc1F | 10.3%

SMILES | inhibition
Cc1nc(N)nc(Cl)c1CCC1OCCO1 | -3.02%
CCOc1ccc2nc(/N=C/c3nc(-c4ccccc4)oc3O)sc2c1 | 2.86%
COc1ccc(C(=O)O/N=C(\N)Cc2ccc(Cl)cc2Cl)cc1OC | 85.3% (active)
COc1ccc(C(=O)OCC(=O)Nc2ccc3[nH]c(=O)[nH]c3c2)c(OC)c1OC | 2.25%
CCCCN1C(=O)CCC(C(=O)O)C1c1ccc(OC)cc1 (stereo not given) | -2.61%
Cc1cc(=O)n2nc(N3CCCC3C(=O)NCCCN3CC(C)CC(C)C3)sc2n1 (stereo not given) | -2.55%
Cc1ccc2oc(=O)ccc2c1 | 1.28%
O=C(COC(=O)c1n[nH]c2ccccc12)NCc1ccccc1 | 35.5% (active)
C=C1c2cccc(OC)c2O[C@H](C(=O)OCC)[C@@H]1CCCCCC | 2.29%
Cc1ccc(C)c(S(=O)(=O)Nc2cc(C)on2)c1 | 0.2%
COc1ccc(NC(=O)CCCC(=O)c2ccccc2)cc1 | -4.3%
Cc1cccc(/C=N/NC(=O)CNc2cccc3ccccc23)n1 | 47.5% (active)
O=C(COC(=O)CCOc1ccccc1)Nc1cc(S(=O)(=O)N2CCCCC2)ccc1Cl | -0.76%
Cc1cccc(C(=O)Nc2ccc(C(=O)N/N=C/c3cccc(C)n3)cc2)c1 | -6.77%
Cc1c(C)c2c(OCC(=O)N[C@@H](C(=O)O)c3ccccc3)cc3c(c2oc1=O)CCC(C)(C)O3 | 90.8% (active)
CCN(CC)CCCNC(=O)c1ccc2c(=O)n(Cc3ccc4c(c3)OCO4)c(=S)[nH]c2c1 | 4.33%
COc1ccc(N(Cc2cc3ccc(C)cc3[nH]c2=O)S(=O)(=O)c2ccccc2)cc1 | 1.35%
O=C1NC(c2ccc(-c3ccccc3[N+](=O)[O-])o2)C(C(=O)c2ccc(Cl)cc2)C(O)(C(F)(F)F)N1 (stereo not given) | 1.45%
COCC1CCN(C(=O)c2ccc3oc(Cc4ccccc4)nc3c2)C1 (stereo not given) | 58.9% (active)
CCCN(CCC)C(=O)C1c2ccccc2Oc2ccccc21 | 32.9% (active)
